From PubChem BioAssay AID463187 (University of Pittsburgh Molecular Library Screening Center, 2010)
About 1,500 (0.68%) of roughly 220,000 compounds were called active. For the sample, actives were picked, then their nearest neighbours and some compounds at random. A number with no mark means an inactive call.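 How the source made its calls: active means Hck-Nef kinase inhibition above about 50% (limit read from the data); inactive means inhibition below that limit.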

Target: Tyrosine-protein kinase HCK (Homo sapiens) (UniProt P08631)
Experiment: inhibitors of Nef-activated human Hck kinase, primary screen, biochemical, Z-Lyte FRET, 384-well, Hck-YEEI (AID 463187);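 further: 0% = DMSO with Hck plus Nef and 100% = Hck alone without Nef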
Conditions: Recombinant Hck-YEEI plus Nef, Z-Lyte FRET kinase assay; at 20 µM; active compounds read high

Tyrosine-protein kinase HCK (Homo sapiens), sequence (P08631 whole entry, looked up): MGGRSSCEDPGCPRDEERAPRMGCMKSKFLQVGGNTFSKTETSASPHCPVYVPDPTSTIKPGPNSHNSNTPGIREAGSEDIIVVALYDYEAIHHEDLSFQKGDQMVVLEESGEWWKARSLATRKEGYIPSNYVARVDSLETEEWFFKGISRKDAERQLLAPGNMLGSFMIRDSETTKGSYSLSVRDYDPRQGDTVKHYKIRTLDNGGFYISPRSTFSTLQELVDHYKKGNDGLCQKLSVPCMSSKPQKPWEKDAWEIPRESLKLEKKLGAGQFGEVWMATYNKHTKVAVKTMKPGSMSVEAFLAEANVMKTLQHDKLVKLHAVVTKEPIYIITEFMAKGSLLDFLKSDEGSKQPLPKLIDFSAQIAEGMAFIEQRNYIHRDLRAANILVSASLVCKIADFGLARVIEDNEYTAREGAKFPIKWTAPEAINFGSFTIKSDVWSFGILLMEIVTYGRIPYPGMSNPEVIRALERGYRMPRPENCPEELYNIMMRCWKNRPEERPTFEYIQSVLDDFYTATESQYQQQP

| Structure (SMILES) | inhibition |
| --- | --- |
| c1ccc(CSc2nnc(-c3ccco3)c(-c3ccco3)n2)cc1 | 61.4% (active) |
| COCc1cc(C)nc2sc(C(=O)NC3CCCCC3)c(N)c12 | 1.3% |
| CO/N=C(\N)c1ccc([N+](=O)[O-])cc1 | 3.14% |
| CCCCn1c(N)c(N(CC)C(=O)/C=C/c2ccco2)c(=O)[nH]c1=O | -7.95% |
| Cc1ccc2nc(-c3ccncc3)cc(C(=O)Nc3ccc(OC(F)F)cc3)c2c1 | 53.4% (active) |
| CCNC(=S)NNC(=O)c1ccc2ncccc2c1 | 27.6% |
| Cc1cc(C)cc(C(=O)NC(=S)Nc2ccc3[nH]c(=O)[nH]c3c2)c1 | 2.61% |
| O=C(COC(=O)CSc1nnc(-c2ccc(Cl)cc2)o1)Nc1cc(Cl)cc(Cl)c1 | 3.81% |
| CN(C)C(=O)c1nc2ccc(Cl)cn2c1CN1CCN(c2ncccn2)CC1 | 16.5% |
| O=[N+]([O-])c1cc(Cl)cc(/C=N/NC(=S)Nc2cc(S(=O)(=O)N3CCOCC3)ccc2Cl)c1O | 68.6% (active) |
| CC(C)Cc1nn2c(=O)cc(O)nc2s1 | 1.45% |
| O=C(Cc1c(O)c2ccccc2[nH]c1=O)NCc1ccccc1 | 2.47% |
| N#Cc1c(-c2ccc(F)cc2)cc(C2CC2)nc1SCC(=O)c1cccs1 | 3.07% |
| O=C(CCSCCc1ccccn1)Nc1nccs1 | 7.74% |
| COC(=O)Cn1c(=NC(=O)c2cc(OC)c(OC)c(OC)c2)sc2cc(OC)ccc21 | -1.02% |
| Cc1cccc(NS(=O)(=O)c2ccc(C)c(C(N)=O)c2)c1 | -7.85% |
| Cc1ccc(-n2c(C)cc(/C=N/Nc3ccc([N+](=O)[O-])cn3)c2C)c(C)c1 | 0.189% |
| CCCN(CCC)c1ccc(C(O)c2nnc(-c3ccccc3)o2)cc1 (stereo not drawn) | -0.222% |
| Cc1ccc(CN(C)CC(=O)Nc2cccc([N+](=O)[O-])c2)o1 | -2.63% |
| CC(CNc1ccc([N+](=O)[O-])c2cccnc12)Nc1c([N+](=O)[O-])cc(C(F)(F)F)cc1[N+](=O)[O-] (stereo not drawn) | -2.43% |
| CC(C)Cn1cnc2c1c(=O)n(CC(O)c1ccccc1)c(=O)n2CC(C)C (stereo not drawn) | 1.05% |
| Cc1cccc2cc(CN(C(=O)c3cccs3)c3ccccc3)c(=O)[nH]c12 | 3.68% |
| CCOc1ccc(C2c3[nH]c4ccccc4c3CCN2Cc2cccn2-c2ncccn2)cc1 (stereo not drawn) | 15.4% |
| CCOC(=O)N/N=C/c1cccnc1 | -26.2% |

| Structure (SMILES) | inhibition |
| --- | --- |
| CN(C(=O)COC(=O)c1cc(-c2ccco2)nc2ccccc12)C1CCS(=O)(=O)C1 (stereo not drawn) | 65.3% (active) |
| CCc1ccc(Nc2nnc(SCC(=O)c3ccc4c(c3)NC(=O)CO4)s2)cc1 | 105% (active) |
| Cc1c(Cc2ccccc2)c(=O)oc2cc(OCC(N)=O)ccc12 | 28.6% |
| COc1ccccc1C(=O)Oc1ccc(N2C(=O)CCC2=O)cc1 | 1.47% |
| O=C(CN1CCN(c2ccc(O)cc2)CC1)Nc1cc(S(=O)(=O)N2CCOCC2)ccc1Cl | 12.6% |
| COc1ccc(CCNCC(O)Cn2ccc3ccccc32)cc1OC (stereo not drawn) | 37.4% |
| CC(C)n1c(-c2cccs2)nc2ccccc21 | 10.6% |
| Cc1ncc(CC(=O)n2cc(C(=O)c3cc(Cl)ccc3O)cn2)s1 | 78.7% (active) |
| Cc1cc(=O)[nH]c(S)c1C#N | -0.332% |
| C=C(C)COc1ccc(-c2nc(N)ncc2-c2ccccc2OC)c(O)c1 | 68.8% (active) |
| COc1ccc(Cl)cc1S(=O)(=O)N1CCC(O)(c2ccc(Cl)cc2)CC1 | 3.69% |
| O=C(CCCCCNC(=O)c1ccccc1)N/N=C/c1ccccc1 | 9.24% |
| CCCn1c(=NC(C)=O)c(C(=O)OCC)cc2c(=O)n3ccccc3nc21 | 95.9% (active) |
| COc1ccccc1C(=O)Nn1c(-c2cccs2)nc2ccccc2c1=O | 2.4% |
| COCCCn1c(-c2cccs2)nc2nc3ccccc3nc21 | 67.9% (active) |
| O=C(NNC(=O)c1csc(-c2cccnc2)n1)Nc1ccc(Cl)cc1 | 52.2% (active) |
| COc1ccc(-c2cc3nc(C)c(CCC(=O)NC(C)CCc4ccco4)c(C)n3n2)c(OC)c1 (stereo not drawn) | -1.24% |
| c1ccc(-c2cc3c(NCC4COc5ccccc5O4)ncnc3s2)cc1 (stereo not drawn) | 5.9% |
| Cc1cc(/C=C2/C(=N)N3C(=NC2=O)SN=C3S(C)(=O)=O)c(C)n1-c1ccccc1 | 0.408% |
| N=c1ccn(CC(=O)NC(N)=O)c2ccccc12 | 0.937% |
| Cc1cc(-c2csc(N)n2)c(C)n1-c1ccccc1 | 7.5% |
| COC(=O)C1=CN(Cc2ccc(OC)c(OC)c2)C=C(C(=O)OC)C1c1cccs1 | 79.3% (active) |
| Cc1cc(Br)ccc1SCC(=O)OCC(=O)NCc1ccc2c(c1)OCO2 | -1.74% |
| CCOC(=O)c1sc(-c2cccc([N+](=O)[O-])c2)cc1N | 22% |

| Structure (SMILES) | inhibition |
| --- | --- |
| O=C(NCc1cccs1)c1cc(-c2ccccn2)nc2ccc(Br)cc12 | -19.4% |
| CCn1c(NC(=O)c2ccccc2)c(-c2cccs2)c(=O)c2ccccc21 | -2.03% |
| Cc1ccc(NC(=S)N2CCCC(c3ccccc3)=N2)cc1 | -10% |
| Cc1cc(OC(=O)c2ccccc2Cl)ccc1N1C(=O)CCC1=O | 52.4% (active) |
| O=C(c1cnn(-c2ccc(Cl)cc2)c1)c1ccccc1O | 17% |
| Cc1c(Nc2nc3ccccc3nc2NS(=O)(=O)c2cccs2)c(=O)n(-c2ccccc2)n1C | -1.3% |
| COc1ccc(NC(=O)c2oc3ccc(S(=O)(=O)N4CCOCC4)cc3c2C)cc1 | -8.31% |
| Clc1ccccc1CSc1nnc(-c2ccco2)c(-c2ccco2)n1 | 21.2% |
| COc1ccc(CCNC(=O)COC(=O)/C=C/c2cccs2)cc1OC | 19.3% |
| COc1cccc2c1OCC(C(=O)NCc1ccc(Cl)cc1Cl)=C2 | 2.65% |
| CC(=O)Nc1ccc(/C(C)=N/NC(=O)CN(c2ccccc2Br)S(C)(=O)=O)cc1 | 3.92% |
| Cc1cccc(C)c1NC(=O)C1(C)c2cccc[n+]2CC(=O)N1Cc1cccs1 (stereo not drawn) | 16.8% |
| O=C(O)C1C2C=CC(O2)C1C(=O)NCCc1cccc(Cl)c1 (stereo not drawn) | 15.6% |
| Cc1ccc2nc(-c3cccc(Br)c3)cc(C(=O)Nn3cnnc3)c2c1 | -7.45% |
| C/C=C/C(=O)Nc1nnc(C(C)C)s1 | 6.42% |
| C=CCn1c(N)c(S(=O)(=O)c2cccs2)c2nc3ccccc3nc21 | 21.6% |
| COc1c(O)cc2oc(-c3ccc(O)c(O)c3)cc(=O)c2c1O | 97.3% (active) |
| CS(=O)(=O)N(CC(=O)N1CCN(Cc2ccccc2)CC1)c1ccc2c(c1)OCCO2 | 1.45% |
| CCc1nnc(NC(=O)CSc2nc(SC)ns2)s1 | 8.82% |
| Cc1ccc2nc(-c3ccccc3)cc(C(=O)O)c2c1 | 3.19% |
| Nc1ccc(-c2nnc(-c3ccc(-c4ccccc4)cc3)o2)cc1 | 2.48% |
| COc1ccccc1N(C)S(=O)(=O)c1ccc(C(=O)NC2CCCCCC2)cc1 | 0.492% |
| CCC1=NN2C(=N)/C(=C/c3cc(C)n(-c4ccccc4)c3C)C(=O)N=C2S1 | 15.3% |
| CCS(=O)(=O)C1=NSC2=NC(=O)/C(=C\c3cc(C)n(-c4cccc(OC)c4)c3C)C(=N)N21 | 55.1% (active) |

| Structure (SMILES) | inhibition |
| --- | --- |
| COc1ccc(N2CCN(c3ccc([N+](=O)[O-])cc3Cl)CC2)cc1 | 9.48% |
| COc1cc(NC(=O)COC(=O)CSc2ccc3ccccc3c2)c(C)cc1[N+](=O)[O-] | 2.59% |
| CCOc1ccccc1Oc1cn[nH]c1-c1ccc(OC)cc1O | 26.3% |
| CCCc1cc(=O)oc2c(C)c(O)c(CN3CCCCC3)cc12 | 31% |
| O=C(NCC1CCCCC1)c1cc(S(=O)(=O)N2CCCCC2)ccc1N1CCOCC1 | 19.1% |
| Cc1ccc(SC(CC(=O)c2ccc(C(C)(C)C)cc2)C(=O)O)cc1 (stereo not drawn) | 73.6% (active) |
| COc1cc(OC)cc(C(=O)NCC(=O)OCc2csc(-c3ccccc3)n2)c1 | 3.87% |
| O=C1CSC(=S)N1/N=C/c1ccc(O)c([N+](=O)[O-])c1 | 118% (active) |
| Cc1nn(Cc2ccc(C(=O)N3N=C(C(F)F)CC3(O)C(F)F)cc2)c(C)c1[N+](=O)[O-] (stereo not drawn) | -2.69% |
| CC(C)n1cnc2c(Nc3cccc(Cl)c3)nc(N(CCO)CCCO)nc21 | 112% (active) |
| C/C=C(\C)C(=O)N1CC2(CC(c3cccc(NC(=O)CCCCC)c3)=NO2)C[C@@H]1C(N)=O (stereo partly drawn) | 35.8% |
| COC(=O)CCCC1=CC2=CC(=O)C(C)(OC(=O)c3cccs3)C(=O)C2=CN1CC(C)C (stereo not drawn) | 23.4% |
| Brc1ccc(CSc2ccc(-c3ccco3)nn2)cc1 | 22.4% |
| Cc1ccc(C)c(NC(=S)NCC(c2cccnc2)N2CCOCC2)c1 (stereo not drawn) | 0.595% |
| CC1CCCN(CC(O)COc2ccc3c(c2)OCO3)C1 (stereo not drawn) | 18.9% |
| CCC(C)(C)NC(=O)CN(Cc1cccs1)C(=O)CNS(=O)(=O)c1ccc(F)cc1 | 15.6% |
| FC(F)(F)c1ccc(CN2C[C@@H]3C(c4ccccc4)C4(c5ccccc5)CC3(C4)[C@H]2c2ccccc2)cc1 (stereo partly drawn) | 17.4% |
| COc1ccc2oc(=O)c(C(=O)N3CCCC3)cc2c1 | 22% |
| COc1ccc(NC(=S)NCc2cccs2)c(OC)c1 | 0.854% |
| CCCCCC(=O)Nc1ccc(S(=O)(=O)Nc2ccc(Cl)nn2)cc1 | -1.44% |
| CCOC(=O)c1ccc[n+](CC(=O)Nc2ccccc2OC(F)F)c1 | 3.79% |
